# Values without a mark were called inactive.
# Tests used:
# Experiment in all cases: log2 ratio of Biotin-Ahx-Ub-VS probe labelling (fragment/DMSO); higher = less target engagement (more negative = stronger competition), active = hit call of the paper (q ≤ 0.05, log2 ratio ≤ -1)
# Conditions in all cases: compound concentration: 200 uM; treatment time: 3 h
# [1] = target: USP9X (UniProt Q93008)
# Outline: (§1)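 Using Biotin-Ahx-Ub-VS at 0.5 µM final for 1 h, DUBs were labelled in HEK293T lysate (495 µg per sample) that had first been treated in triplicate with fragment at 200 µM or vehicle for 3 h. NeutrAvidin enrichment, LysC and trypsin digestion and diaPASEF LC-MS/MS followed. Spectronaut label-free quantities were global-median-normalised. Values are average log2 fragment/vehicle ratios by unpaired t-test, using proteins with ≥2 unique peptides.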
# [2] = target: UniProt O00487
# Outline: as §1
# [3] = target: UniProt O00507
# Outline: as §1
# [4] = target: UniProt P51784
# Outline: as §1
# [5] = target: T1, UniProt Q5T2D3
# T1 sequence (whole entry): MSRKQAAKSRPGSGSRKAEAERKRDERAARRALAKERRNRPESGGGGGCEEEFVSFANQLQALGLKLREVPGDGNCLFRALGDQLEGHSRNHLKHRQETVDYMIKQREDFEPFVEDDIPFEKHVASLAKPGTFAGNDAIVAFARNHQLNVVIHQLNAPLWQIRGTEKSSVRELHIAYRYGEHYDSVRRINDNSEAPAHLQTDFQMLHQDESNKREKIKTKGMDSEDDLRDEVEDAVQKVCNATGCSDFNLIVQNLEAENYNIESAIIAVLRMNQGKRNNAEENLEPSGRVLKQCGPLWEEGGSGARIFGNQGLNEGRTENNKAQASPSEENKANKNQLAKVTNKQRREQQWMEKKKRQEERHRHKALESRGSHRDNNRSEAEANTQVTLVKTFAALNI
# Outline: as §1
# [6] = target: T2, UniProt Q8TE49
# T2 sequence (whole entry): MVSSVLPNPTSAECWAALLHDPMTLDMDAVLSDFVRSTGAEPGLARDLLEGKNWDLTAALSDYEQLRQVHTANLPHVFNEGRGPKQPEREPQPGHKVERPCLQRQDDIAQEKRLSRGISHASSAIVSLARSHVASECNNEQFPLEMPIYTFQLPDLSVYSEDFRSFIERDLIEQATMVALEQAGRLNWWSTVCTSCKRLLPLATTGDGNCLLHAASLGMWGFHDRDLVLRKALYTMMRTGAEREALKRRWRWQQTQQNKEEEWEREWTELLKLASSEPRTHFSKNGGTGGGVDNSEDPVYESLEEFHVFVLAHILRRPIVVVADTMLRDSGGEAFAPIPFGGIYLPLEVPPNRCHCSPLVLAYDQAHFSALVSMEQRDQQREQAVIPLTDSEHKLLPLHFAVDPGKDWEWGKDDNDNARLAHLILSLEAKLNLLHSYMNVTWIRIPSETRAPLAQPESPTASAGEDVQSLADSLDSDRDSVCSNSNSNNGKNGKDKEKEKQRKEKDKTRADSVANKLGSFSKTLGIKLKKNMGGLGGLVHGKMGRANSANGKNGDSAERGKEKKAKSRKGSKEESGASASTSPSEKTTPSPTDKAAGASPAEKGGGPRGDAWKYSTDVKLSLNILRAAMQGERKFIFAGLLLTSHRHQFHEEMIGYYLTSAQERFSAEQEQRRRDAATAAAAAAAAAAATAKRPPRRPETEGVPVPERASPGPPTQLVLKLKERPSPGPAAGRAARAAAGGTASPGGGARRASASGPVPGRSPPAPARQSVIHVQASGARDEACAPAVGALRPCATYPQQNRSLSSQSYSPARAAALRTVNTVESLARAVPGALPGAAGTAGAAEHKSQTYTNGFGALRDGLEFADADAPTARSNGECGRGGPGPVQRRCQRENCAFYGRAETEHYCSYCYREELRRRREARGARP
# Outline: as §1
# [7] = target: T3, UniProt Q9P2H5
# T3 sequence (whole entry): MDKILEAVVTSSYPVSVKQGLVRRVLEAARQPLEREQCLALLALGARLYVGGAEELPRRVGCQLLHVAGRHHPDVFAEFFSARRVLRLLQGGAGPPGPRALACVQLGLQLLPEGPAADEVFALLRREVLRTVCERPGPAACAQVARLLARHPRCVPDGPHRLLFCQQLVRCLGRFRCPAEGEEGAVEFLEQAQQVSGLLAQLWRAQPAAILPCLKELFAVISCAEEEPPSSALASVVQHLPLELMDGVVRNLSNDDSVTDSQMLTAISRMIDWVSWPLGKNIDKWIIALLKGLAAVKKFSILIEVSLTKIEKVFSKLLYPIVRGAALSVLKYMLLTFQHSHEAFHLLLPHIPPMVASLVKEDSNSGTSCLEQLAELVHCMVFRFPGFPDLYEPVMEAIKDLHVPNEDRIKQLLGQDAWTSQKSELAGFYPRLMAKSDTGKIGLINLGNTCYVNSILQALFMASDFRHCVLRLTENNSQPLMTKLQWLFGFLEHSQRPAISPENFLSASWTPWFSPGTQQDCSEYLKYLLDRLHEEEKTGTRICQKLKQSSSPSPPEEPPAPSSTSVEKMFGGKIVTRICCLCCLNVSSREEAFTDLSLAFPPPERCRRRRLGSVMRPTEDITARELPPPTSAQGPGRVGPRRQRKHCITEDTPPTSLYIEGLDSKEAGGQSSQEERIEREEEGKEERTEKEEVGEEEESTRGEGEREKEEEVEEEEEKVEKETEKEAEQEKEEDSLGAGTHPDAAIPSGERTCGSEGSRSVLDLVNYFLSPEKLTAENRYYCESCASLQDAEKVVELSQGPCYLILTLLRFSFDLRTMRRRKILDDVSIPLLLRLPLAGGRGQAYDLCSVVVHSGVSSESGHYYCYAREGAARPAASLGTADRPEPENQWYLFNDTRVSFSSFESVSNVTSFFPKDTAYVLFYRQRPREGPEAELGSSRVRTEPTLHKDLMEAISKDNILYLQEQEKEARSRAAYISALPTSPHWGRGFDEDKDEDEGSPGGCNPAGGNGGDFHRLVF
# Outline: as §1
# [8] = target: T4, UniProt Q9UGI0
# T4 sequence (whole entry): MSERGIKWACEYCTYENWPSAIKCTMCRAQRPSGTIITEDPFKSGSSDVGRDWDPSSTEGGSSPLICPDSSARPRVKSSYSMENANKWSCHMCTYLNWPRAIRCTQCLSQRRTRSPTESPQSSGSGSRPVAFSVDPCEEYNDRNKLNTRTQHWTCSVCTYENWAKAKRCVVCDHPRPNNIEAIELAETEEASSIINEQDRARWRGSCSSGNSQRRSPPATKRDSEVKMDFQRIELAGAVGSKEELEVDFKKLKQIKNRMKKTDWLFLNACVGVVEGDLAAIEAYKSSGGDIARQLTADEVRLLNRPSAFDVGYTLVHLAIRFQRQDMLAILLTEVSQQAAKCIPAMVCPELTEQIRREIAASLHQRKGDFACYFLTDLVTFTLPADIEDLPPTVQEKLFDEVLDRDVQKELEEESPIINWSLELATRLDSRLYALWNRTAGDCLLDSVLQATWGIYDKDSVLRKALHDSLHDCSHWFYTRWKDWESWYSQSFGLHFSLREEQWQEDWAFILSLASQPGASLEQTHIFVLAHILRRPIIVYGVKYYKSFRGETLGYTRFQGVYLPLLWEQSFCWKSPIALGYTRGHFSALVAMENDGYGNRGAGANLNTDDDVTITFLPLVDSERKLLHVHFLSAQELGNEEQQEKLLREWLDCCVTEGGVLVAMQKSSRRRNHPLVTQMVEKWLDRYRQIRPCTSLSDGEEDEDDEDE
# Outline: as §1
# [9] = target: T5, YOD1 (UniProt Q5VVQ6)
# T5 sequence (whole entry): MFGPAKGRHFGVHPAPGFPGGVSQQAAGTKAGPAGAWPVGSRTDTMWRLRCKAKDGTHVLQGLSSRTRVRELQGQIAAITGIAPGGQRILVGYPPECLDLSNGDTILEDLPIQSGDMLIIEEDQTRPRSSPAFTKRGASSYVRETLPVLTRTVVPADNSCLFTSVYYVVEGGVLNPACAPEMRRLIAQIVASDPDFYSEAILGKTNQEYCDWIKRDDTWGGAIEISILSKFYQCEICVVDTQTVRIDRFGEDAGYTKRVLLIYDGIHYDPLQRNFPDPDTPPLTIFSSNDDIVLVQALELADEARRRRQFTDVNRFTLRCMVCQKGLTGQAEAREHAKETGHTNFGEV
# Outline: as §1
# UniProt P51784, sequence (P51784 whole entry): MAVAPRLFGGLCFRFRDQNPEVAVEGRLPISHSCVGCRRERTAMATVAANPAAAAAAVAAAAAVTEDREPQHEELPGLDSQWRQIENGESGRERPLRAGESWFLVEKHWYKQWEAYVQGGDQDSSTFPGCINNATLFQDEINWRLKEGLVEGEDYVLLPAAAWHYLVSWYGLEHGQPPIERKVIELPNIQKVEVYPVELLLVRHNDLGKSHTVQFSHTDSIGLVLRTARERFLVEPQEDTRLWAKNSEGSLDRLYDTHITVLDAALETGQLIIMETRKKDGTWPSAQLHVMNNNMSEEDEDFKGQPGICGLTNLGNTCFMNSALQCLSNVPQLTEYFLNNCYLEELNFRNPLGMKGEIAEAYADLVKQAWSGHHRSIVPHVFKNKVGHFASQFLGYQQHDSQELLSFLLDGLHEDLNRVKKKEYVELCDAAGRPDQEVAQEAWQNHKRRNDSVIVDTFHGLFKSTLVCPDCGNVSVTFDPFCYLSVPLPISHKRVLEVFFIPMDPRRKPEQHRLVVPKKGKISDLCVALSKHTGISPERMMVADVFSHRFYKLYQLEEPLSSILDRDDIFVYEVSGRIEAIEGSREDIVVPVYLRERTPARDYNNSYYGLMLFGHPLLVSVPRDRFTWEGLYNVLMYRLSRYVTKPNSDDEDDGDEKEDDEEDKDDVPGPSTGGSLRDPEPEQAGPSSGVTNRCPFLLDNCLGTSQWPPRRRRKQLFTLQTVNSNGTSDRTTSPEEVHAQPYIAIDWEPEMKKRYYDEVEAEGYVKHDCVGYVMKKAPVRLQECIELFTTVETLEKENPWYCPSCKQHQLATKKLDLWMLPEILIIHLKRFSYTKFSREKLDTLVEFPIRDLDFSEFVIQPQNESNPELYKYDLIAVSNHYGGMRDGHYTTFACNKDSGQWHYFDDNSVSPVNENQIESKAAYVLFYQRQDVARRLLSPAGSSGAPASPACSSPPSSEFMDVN
# UniProt O00507, sequence (O00507 whole entry): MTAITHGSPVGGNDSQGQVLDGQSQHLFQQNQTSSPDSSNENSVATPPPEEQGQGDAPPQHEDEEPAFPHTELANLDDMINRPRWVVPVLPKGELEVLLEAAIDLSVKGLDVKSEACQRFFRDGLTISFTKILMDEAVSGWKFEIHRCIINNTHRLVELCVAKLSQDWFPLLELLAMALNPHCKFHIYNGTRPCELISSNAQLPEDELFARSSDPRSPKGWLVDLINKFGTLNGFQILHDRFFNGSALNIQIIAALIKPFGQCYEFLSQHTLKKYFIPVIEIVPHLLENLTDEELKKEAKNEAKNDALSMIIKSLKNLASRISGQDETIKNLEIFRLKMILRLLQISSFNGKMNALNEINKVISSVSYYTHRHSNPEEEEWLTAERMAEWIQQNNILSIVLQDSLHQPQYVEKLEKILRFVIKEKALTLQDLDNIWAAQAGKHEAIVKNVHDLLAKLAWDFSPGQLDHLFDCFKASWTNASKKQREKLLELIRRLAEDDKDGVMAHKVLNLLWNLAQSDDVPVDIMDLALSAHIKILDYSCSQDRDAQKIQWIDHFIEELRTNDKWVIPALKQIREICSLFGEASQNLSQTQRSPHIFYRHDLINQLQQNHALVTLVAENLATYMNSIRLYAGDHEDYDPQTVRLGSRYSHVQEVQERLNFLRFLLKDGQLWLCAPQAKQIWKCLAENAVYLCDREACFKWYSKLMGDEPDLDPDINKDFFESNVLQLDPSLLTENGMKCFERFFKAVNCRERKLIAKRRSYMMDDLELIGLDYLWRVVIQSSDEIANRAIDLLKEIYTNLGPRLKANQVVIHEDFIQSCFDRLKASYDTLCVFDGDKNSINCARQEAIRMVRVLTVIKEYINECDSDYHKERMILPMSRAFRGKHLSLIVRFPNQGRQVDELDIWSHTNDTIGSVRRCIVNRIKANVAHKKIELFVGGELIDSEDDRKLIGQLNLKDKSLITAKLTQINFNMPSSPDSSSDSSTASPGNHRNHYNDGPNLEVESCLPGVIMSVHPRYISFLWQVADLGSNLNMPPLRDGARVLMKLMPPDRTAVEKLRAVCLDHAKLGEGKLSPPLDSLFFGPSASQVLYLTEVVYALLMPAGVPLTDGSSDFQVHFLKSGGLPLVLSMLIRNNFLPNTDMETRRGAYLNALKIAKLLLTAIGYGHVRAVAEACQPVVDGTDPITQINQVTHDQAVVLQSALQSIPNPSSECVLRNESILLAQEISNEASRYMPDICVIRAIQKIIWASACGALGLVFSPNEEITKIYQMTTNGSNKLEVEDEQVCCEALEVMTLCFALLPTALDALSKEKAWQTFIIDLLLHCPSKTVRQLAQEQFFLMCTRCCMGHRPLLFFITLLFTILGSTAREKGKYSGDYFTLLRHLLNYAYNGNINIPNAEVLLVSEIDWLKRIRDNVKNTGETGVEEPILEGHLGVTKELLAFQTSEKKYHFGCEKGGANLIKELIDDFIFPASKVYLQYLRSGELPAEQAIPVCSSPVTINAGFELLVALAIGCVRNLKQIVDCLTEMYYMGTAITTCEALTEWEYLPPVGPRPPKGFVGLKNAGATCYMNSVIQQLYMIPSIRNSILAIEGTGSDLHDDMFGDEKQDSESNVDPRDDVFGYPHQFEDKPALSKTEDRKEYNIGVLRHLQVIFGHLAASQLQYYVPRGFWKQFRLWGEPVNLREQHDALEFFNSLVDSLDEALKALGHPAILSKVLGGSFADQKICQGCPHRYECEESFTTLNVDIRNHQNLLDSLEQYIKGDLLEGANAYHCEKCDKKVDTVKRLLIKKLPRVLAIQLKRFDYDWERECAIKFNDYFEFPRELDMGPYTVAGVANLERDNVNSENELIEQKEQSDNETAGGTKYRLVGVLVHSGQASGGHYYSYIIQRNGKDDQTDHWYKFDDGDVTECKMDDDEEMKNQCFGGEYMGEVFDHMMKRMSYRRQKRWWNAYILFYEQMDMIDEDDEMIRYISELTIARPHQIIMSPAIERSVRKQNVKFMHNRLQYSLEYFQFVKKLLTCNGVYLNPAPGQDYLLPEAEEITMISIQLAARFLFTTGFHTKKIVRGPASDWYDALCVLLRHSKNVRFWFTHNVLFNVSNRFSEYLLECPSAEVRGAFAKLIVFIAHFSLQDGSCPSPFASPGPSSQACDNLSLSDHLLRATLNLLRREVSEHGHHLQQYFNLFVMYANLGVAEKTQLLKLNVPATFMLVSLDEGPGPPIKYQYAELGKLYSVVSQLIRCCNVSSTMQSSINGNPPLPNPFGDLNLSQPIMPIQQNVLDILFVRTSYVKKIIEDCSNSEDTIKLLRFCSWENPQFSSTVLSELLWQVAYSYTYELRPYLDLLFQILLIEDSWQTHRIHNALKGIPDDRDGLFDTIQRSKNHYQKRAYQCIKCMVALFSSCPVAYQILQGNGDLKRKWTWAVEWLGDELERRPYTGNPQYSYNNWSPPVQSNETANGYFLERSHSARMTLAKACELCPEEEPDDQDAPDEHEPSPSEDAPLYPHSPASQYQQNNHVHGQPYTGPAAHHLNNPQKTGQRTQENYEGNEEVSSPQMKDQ
# UniProt O00487, sequence (O00487 whole entry): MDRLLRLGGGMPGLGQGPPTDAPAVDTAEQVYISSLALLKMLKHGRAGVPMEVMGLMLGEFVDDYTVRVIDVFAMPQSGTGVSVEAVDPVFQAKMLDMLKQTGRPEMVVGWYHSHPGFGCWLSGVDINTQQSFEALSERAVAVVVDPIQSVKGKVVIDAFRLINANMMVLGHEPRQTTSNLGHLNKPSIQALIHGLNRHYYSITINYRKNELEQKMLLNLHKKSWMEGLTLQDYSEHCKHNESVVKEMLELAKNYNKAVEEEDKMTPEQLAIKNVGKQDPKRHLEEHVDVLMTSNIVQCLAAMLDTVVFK
smiles,measurement,setting,value
CN1c2ccccc2C(NC(=O)CCl)CS1(=O)=O (centres undefined),log2 ratio of Biotin-Ahx-Ub-VS probe labelling,[1],-0.252
same,log2 ratio of Biotin-Ahx-Ub-VS probe labelling,[2],-0.206
same,log2 ratio of Biotin-Ahx-Ub-VS probe labelling,[3],-0.0151
same,log2 ratio of Biotin-Ahx-Ub-VS probe labelling,[4],-0.0186
same,log2 ratio of Biotin-Ahx-Ub-VS probe labelling,[5],-0.275
same,log2 ratio of Biotin-Ahx-Ub-VS probe labelling,[6],-2.63 (active)
same,log2 ratio of Biotin-Ahx-Ub-VS probe labelling,[7],-0.164
same,log2 ratio of Biotin-Ahx-Ub-VS probe labelling,[8],-0.46
same,log2 ratio of Biotin-Ahx-Ub-VS probe labelling,[9],-0.0718
